High-throughput results deposited in PubChem BioAssay by National Center for Advancing Translational Sciences (NCATS).
An excerpt weighted towards active compounds, which were near 19% of everything screened.
IL1B secr inh: inflammasome signaling inhibition, IL-1 beta readout; THP-1 LPS/ATP IL-1B secretion, AlphaLISA, 16 h; hits give low values; activity change, % at 57.5 µM; actives 4.7% (n = 360,000); AID 743279; in the data active means activity change below about -50%; inconclusive means mostly about -30% to -49%
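Secreted IL-1B measured by AlphaLISA bead assay after 16 h compound exposure of THP-1 cells; compounds (final up to 57.5 uM) added 1 h before LPS (250 ng/mL) and ATP (1.25 mM) stimulation; lower signal means less secretion.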
Giardia kill: Giardia lamblia killing. Giardia lamblia trophozoite viability. activity change, % at 7.66 µM, hits read low. actives 0.15% (n = 340,000). AID 540267; in the data active means activity change below about -80%; inconclusive means between about -30% and that limit;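 further: parasites exposed to compound for two days anaerobically before the ATP read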
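Trophozoite viability was measured as ATP-dependent luminescence, read 15-30 min after reagent addition. Before that, parasites at 100 cells/well were exposed to compounds for 48 h, anaerobically, at 37 deg C.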
ELG1 repair inh: ELG1-dependent DNA repair inhibition; Potency, µM (top dose mostly 46.1 µM), for the others: at the top dose activity change, negative = inhibition, actives largely listed as inhibitors; actives 2.3% (n = 330,000); HEK293T ELG1-luciferase reporter, luminescence, 16 h; DNA damage induced by 5-fluorouridine; further: potency means the concentration at half of the fitted maximal effect; nearly all actives have a fitted effect of over 55% in size
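Step one: seed 2,000 cells per well. Step two: pin-transfer compound or DMSO alongside 5-fluorouridine. Step three: incubate 16 hr, 37 °C, 5% CO2. Step four: add ONE-Glo, wait 30 min, read luminescence.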
TDP1 cell CPT: DT40-hTDP1 cell growth loss with CPT; chicken DT40 Tdp1-/-;hTDP1 cells + 20 nM CPT, ATP luminescence, 48 h; Potency, µM (series often up to 46.2 µM), inactives show at the top dose activity change, negative = growth inhibition, actives largely listed as inhibitors; actives 12% (n = 420,000); further: potency means the concentration at half of the fitted maximal effect; nearly all actives have a fitted effect of over 55% in size
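Chicken DT40 Tdp1-/- cells complemented with human TDP1, 400 cells/well, exposed to compounds plus 20 nM camptothecin for at least 48 h at 37 C; viability read as ATP content by CellTiter-Glo luminescence.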
TDP1 block: TDP1 (human) enzyme inhibition; Q9NUW8; recombinant TDP1, AlphaScreen DNA substrate cleavage; Potency, µM (top dose mostly 130 µM), for inactives: at the top dose activity change, negative = inhibition, hits mostly inhibitors; actives 0.28% (n = 350,000); AID 485290; further: potency means the concentration at half of the fitted maximal effect; nearly all actives have a fitted effect of over 40% in size
Target sequence (Q9NUW8 whole entry, looked up): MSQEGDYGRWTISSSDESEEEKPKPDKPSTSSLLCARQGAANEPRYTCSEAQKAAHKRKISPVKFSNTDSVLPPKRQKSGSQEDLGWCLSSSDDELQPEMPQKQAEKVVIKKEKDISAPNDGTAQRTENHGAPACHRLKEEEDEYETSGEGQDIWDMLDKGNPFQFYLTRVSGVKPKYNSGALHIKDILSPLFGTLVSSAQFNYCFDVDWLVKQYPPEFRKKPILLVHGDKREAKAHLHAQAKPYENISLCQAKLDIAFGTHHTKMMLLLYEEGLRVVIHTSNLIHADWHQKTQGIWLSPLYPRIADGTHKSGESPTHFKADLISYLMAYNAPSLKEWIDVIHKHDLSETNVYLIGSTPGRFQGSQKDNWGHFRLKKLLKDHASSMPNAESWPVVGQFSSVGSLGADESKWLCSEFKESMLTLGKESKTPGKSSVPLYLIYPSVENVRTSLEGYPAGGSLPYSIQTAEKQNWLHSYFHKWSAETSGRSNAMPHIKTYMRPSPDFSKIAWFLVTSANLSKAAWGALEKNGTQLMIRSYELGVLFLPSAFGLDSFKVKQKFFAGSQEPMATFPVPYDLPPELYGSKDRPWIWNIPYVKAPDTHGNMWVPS
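Tdp1 1 nM final; 15 min RT w/ cpd; substrate 15 nM, 5 min; beads 10 ug/ml, 10 min; AlphaScreen read. Neg ctrl: no enzyme.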
DT40 TDP1 no CPT: qHTS for Inhibitors of human tyrosyl-DNA phosphodiesterase 1 (TDP1): qHTS in cells in absence of CPT; DT40 Tdp1-/- hTDP1 cells, no CPT, ATP luminescence, 48 h; Potency, µM (highest dose often 46.2 µM), for inactives: at the top dose activity change, negative = growth inhibition, hits mostly inhibitors; actives 15% (n = 420,000); further: potency means the concentration at half of the fitted maximal effect; nearly all actives have a fitted effect of over 55% in size
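Luminescent ATP content (CellTiter-Glo) served as the growth readout. Knockout chicken DT40 cells expressing human TDP1 were exposed to compounds without camptothecin for a minimum 48 hr at 37 °C.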
Starred values were filed as active, the others as inactive; ? = inconclusive; nt = no result shown; [ ] = another dose, or the depositor's remark. Unless noted, the call rests on the fitted dose curve; in most records, active means well fitted curve in the direction sought with a large enough effect; inconclusive means small, poorly fitted or top-dose-only effect, or another doubt; inactive means no such curve, though single readings can be large; an effect the other way counts as inactive or inconclusive. On the % scale 0 is the no-effect control and ±100 the full control effect.

SMILES	IL1B secr inh	Giardia kill	ELG1 repair inh	TDP1 cell CPT	TDP1 block	DT40 TDP1 no CPT
O=C(CSc1nc(-c2ccc(F)cc2)[nH]c1-c1ccc(F)cc1)Nc1ccc2c(c1)OCCO2	nt	nt	nt	10µM*	0%[12.3 µM]	10µM*
Cc1ccc(/C=C/C(=O)NCCc2ccccc2)o1	-27	-4	?	5.8µM*	0%	29µM*
CCCCNC(=O)C(Sc1ccccc1)c1ccccc1 (stereo not given)	-5	6	15%	-18%	4%	-4%
COc1ccc(/C=C/c2c([N+](=O)[O-])c(=O)n(C)c(=O)n2C)c(OC)c1OC	-58*	-18	-11%	-8%	0%	?
O=C(C[n+]1cccc(NC(=O)c2ccccc2)c1)c1ccc(NC(=O)c2ccccc2)cc1	?	0	12%	23µM*	5%	?
CCCc1cc(NCCOCCO)n2c(nc3ccccc32)c1C#N	5	nt	nt	?	nt	12µM*
COc1ccc(C(C)(C)C)cc1NC(=O)c1cc(S(=O)(=O)N(C)C)ccc1N1CCCC1	-1	-22	?	21µM*	5%	?
O=C1NC[C@H](CCCCN2C[C@H](Cc3ccc(O)cc3)N(CCC3CCCCC3)C(=O)C2=O)N(CCc2ccccc2)C1=O	-6	nt	nt	-3%	nt	2%
COc1ccc(NC(=O)Nc2cc(-c3cn4cccnc4n3)ccc2C)cc1	nt	nt	nt	nt	-1%	nt
COc1ccc(-c2sc3cc4c(cc3c2-c2ccc(OCCN3CCCCC3)cc2)OCO4)cc1	6	14	-2%	16µM*	7%[56.1 µM]	21µM*
CCc1cccc(CC)c1NC(=O)COC(=O)C1(C)CC1(Cl)Cl (stereo not given)	22	7	-3%	16%	0%	6%
CCS(=O)(=O)c1ccc(-c2csc(-c3ccccc3)n2)c(Cl)c1Cl	-12	-2	-8%	16µM*	3%	21µM*
CC(C)(C)C(=O)C(C(c1ccccc1)N1CCOCC1)N1CCOCC1 (stereo not given)	2	-3	nt	0%	nt	?
CCCCCN(C(=O)CCC(=O)OCC(=O)c1cccc(OC)c1)c1c(N)n(CCCC)c(=O)[nH]c1=O	27	-23	4%	10%	3%	16%
CC(C)c1ccc(NC(=O)C2Cc3c(-c4ccc5c(c4)OCO5)ccnc3O2)cc1 (stereo not given)	-58*	nt	nt	?	nt	15µM*
O=C(NCC1CCCN1S(=O)(=O)c1cccs1)c1cccc(F)c1 (stereo not given)	3	1	4%	16µM*	0%	18µM*
Cc1cc(NC(=O)CSc2nnc(-c3ccco3)n2Cc2ccccc2)no1	9	-13	-25%	-25%	3%	-22%
O=C(Cc1c(F)cccc1Cl)Nc1ccon1	-9	-12	9%	-7%	-1%	-16%
CCC1CN(C(=O)N2CCC(C(=O)Nc3ccccc3OC)CC2)c2ccccc2O1 (stereo not given)	34	-18	?	18µM*	2%	?
COc1cccc(-c2ccc3ncnc(N4CCOCC4)c3c2)c1	nt	nt	nt	15µM*	nt	26µM*
Cc1occc1C(=O)NNC(=S)NC(=O)COc1ccc(Cl)cc1Cl	7	-16	?	?	9%	18µM*
C[C@H](CO)N1C[C@H](C)[C@H](CN(C)S(=O)(=O)c2ccccc2)OCc2ccccc2-c2c(n(C)c3ccccc23)C1=O	46	nt	nt	-20%	nt	-14%
O=C(Cn1cnc2scc(-c3ccc(Br)cc3)c2c1=O)N1CCOCC1	-27	-7	-26%	-17%	4%	-1%
COc1ccc(N2CCN(Cc3cc(=O)oc4cc5c(cc34)CCCC5)CC2)cc1	0	-6	25%	21µM*	1%	13µM*
Cc1ccc(-c2csc3ncnc(NCCN4CCOCC4)c23)cc1	-65*	-4	?	?	0%	23µM*
SMILES	IL1B secr inh	Giardia kill	ELG1 repair inh	TDP1 cell CPT	TDP1 block	DT40 TDP1 no CPT
Cn1cccc1CC(=O)N/N=C/c1cc([N+](=O)[O-])ccc1Cl	9	13	15%	16%	0%	-9%
Cc1ccc2oc(-c3cccc(NC(=O)/C=C/c4cccc([N+](=O)[O-])c4)c3C)nc2c1	22	9	?	?	-5%	?
COc1cc(OC)c(OC)cc1/C=N/NC(=S)NCCN1CCOCC1	1	-8	-1%	18µM*	0%	16µM*
O=C(Nc1cccc(Cl)c1)C1C2CCC3C(CCC21)C3(Cl)Cl (stereo not given)	-72*	2	26µM*	?	-3%	16µM*
Cc1csc2nc(O)c(C(=O)NC3CCCCC3C)c(=O)n12 (stereo not given)	26	21	18%	?	6%	18µM*
O=C(CSc1c(Cl)cccc1Cl)NC1CCCc2ccccc21 (stereo not given)	20	16	9%	?	3%	?
CN(C)S(=O)(=O)c1ccc(Cl)c(C(=O)NNC(=O)Cn2ccc(C(F)(F)F)n2)c1	23	0	13%	12%	1%	-1%
Cc1ccc(-n2nc(C)c3c(C)c(CCC(=O)NCc4ccccc4Cl)c(C)nc32)cc1	nt	nt	nt	16µM*	0%	?
O=C1CCCN2N=C(SCC(=O)Nc3ccc(Cl)cc3)SC2=N1	14	13	1%	-20%	1%	-25%
Cc1nc(CCN2C(=O)c3ccccc3C2=O)n[nH]1	-4	-7	11%	?	2%	23µM*
Cc1ccc(-c2c(C)sc(NC(=O)C3C4CCC(O4)C3C(=O)O)c2C(=O)OC(C)C)cc1 (stereo not given)	6	-2	0%	?	0%	-3%
COc1ccccc1NC(=S)N1CCN(C/C=C/c2ccccc2)CC1	-5	28	?	?	-1%	?
Cc1ccccc1NC(=O)COc1ccc2oc3c(c2c1)CCCC3	nt	nt	nt	16µM*	nt	18µM*
CC(=O)N1c2ccc(S(=O)(=O)NCC3CCC(C(=O)N4CCCC(C)C4)CC3)cc2CC1C (stereo not given)	-10	6	-7%	16µM*	3%	?
COc1ccc(-c2nc(Cn3c(SCc4ccc(C)cc4)nc4cccnc43)c(C)o2)cc1OC	nt	nt	nt	5.2µM*	9%	?
Cc1nn(CC(=O)NCc2cccc(Br)c2)c(=O)c2c1sc1ccccc12	nt	nt	nt	-16%	11%	-4%
Cc1ccc(Nc2cc(C)nc3ncnn23)cc1	17	-19	22%	12%	nt	-14%
CCC/C(O)=C1\C(=O)CC(c2ccccc2)CC1=NCCc1c(C)[nH]c2ccccc12 (stereo not given)	?	22	?	?	-4%	?
CCOC(=O)c1c(CN2CCN(CC#N)CC2)n(C)c2cc(Br)c(OC)cc12	-63*	-13	-13%	?	nt	?
Cc1ccc(OCCN2CCC2(C)C(=O)NCc2ccc(C(F)(F)F)cc2)cc1 (stereo not given)	-19	nt	nt	?	nt	21µM*
